CHX counter: Cycloheximide Counterscreen for Small Molecule Inhibitors of Shiga Toxin; cell reporter, cycloheximide protein synthesis inhibition counterscreen; max response, %; hit rate 12% among 300,000; AID 2314, 2010; in the data active = max response mostly above about 13%, no sharp cut-off; inactive = mostly below about 14%; note: read at 38.3 µM for the half of the compounds with a filed dose; 0% is about no effect
Shiga inhibitor: A qHTS for Small Molecule Inhibitors of Shiga Toxin | hit rate 9.2% among 290,000 | Vero cells, Shiga toxin protein synthesis inhibition reporter | inhibition, % at 38.7 µM; in the data active = inhibition mostly above about 28%, no sharp cut-off; inactive = mostly below about 43%; note: 0% is about no effect
NS1 function inh: qHTS Assay for Inhibitors of Influenza NS1 Protein Function; Potency, µM (top dose mostly 46.1 µM), inactives show top-dose activity, positive = more growth; hit rate 0.4% among 270,000; AID 2326, 2010; calls by dose curve; note: potency is the fitted concentration of half-maximal effect; actives are rising curves; nearly all actives have a fitted effect of over 50% in size
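Read-out: OD600 growth recovery of NS1-expressing budding yeast. Cells grown overnight at 30C in -URA glucose medium, washed, resuspended and diluted 1:100 in 2% galactose assay medium, pH 6.0. Same strain lacking NS1 served as positive control.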
Pf growth 48h: Primary qHTS for delayed death inhibitors of the malarial parasite plastid, 48 hour incubation | hit rate 5.9% among 310,000 | AID 504832, 2011 | P. falciparum luciferase growth in erythrocytes, 48 h | Potency, µM (series often up to 28.7 µM), for inactives: at the highest dose activity change, negative = inhibition, hits mostly inhibitors; note: potency is the fitted concentration of half-maximal effect; % is set by controls: 0 for no effect and ±100 for the full control effect
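Erythrocytes infected with P. falciparum carrying an integrated firefly luciferase reporter (2% hematocrit, 0.1% parasitemia final) were exposed to compounds in RPMI 1640 with 0.5% Albumax at 37 C, 5% CO2. Growth inhibition was scored as reduced luminescence.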
Pf growth 96h: Primary qHTS for delayed death inhibitors of the malarial parasite plastid, 96 hour incubation; P. falciparum luciferase reporter growth, 96 h; Potency, µM (doses to about 28.7 µM), for inactives: top-dose activity change, negative = inhibition, hits mostly inhibitors; hit rate 6.9% among 320,000; AID 504834, 2011; note: potency is the fitted concentration of half-maximal effect; % is set by controls: 0 for no effect and ±100 for the full control effect
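P. falciparum expressing integrated firefly luciferase, in erythrocytes at 2% hematocrit, 0.05% parasitemia, incubated with compounds 96 h at 37 C, 5% CO2. Growth inhibition read as loss of luminescence; two-generation exposure targets delayed-death apicoplast inhibitors.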
* hit, by the source's call; u = inconclusive; x = not tested or not shown. An excerpt weighted towards active compounds, which were near 21% of everything screened. Unless noted, calls come from the whole dose curve; as a rule, active = well fitted inhibition curve with a large enough effect; inconclusive = small, poorly fitted or top-dose-only effect, or another doubt; inactive = no such curve, though single readings can be large or run the other way.

SMILES	CHX counter	Shiga inhibitor	NS1 function inh	Pf growth 48h	Pf growth 96h
CC1CCC(C(=O)NC(C(=O)NCc2cccnc2)C(C)C)CC1 (configuration not stated)	7	-6	11%	x	u
Nc1c(C(=O)CSc2nnc(-c3ccccc3)o2)c(=O)[nH]c(=O)n1C1CC1	x	x	x	-28%	u
COCCN=c1scc(-c2cccs2)n1/N=C(\C)c1ccco1	83*	124*	x	13%	u
Cc1cc(C)cc(NC(=O)c2ccc(N3C(=O)C4CCCCC4C3=O)cc2)c1 (configuration not stated)	6	3	-2%	-9%	20%
O=C(O)CSc1nnc(COc2ccccc2)n1-c1ccccc1	-2	-1	14%	-7%	-29%
CC(=O)c1sc2nc(-c3ccco3)ccc2c1N	32*	76*	-3%	172%	267%
CCn1nccc1C(=O)Nc1cc(Cl)ccc1Cl	-1	2	-12%	27%	-1%
CCOC(=O)N1CCN(C(=O)CCn2nc(-c3ccccc3)ccc2=O)CC1	-1	9	15%	34%	-4%
CC1CCCN(CCCNC(=O)C2CC(=O)N(CCc3ccccc3)C2)C1 (configuration not stated)	6	-13	-4%	-7%	15µM*
Cc1c(-c2nc(N)nc(Nc3ccccc3)n2)oc2ccccc12	39*	77*	-54%	-47%	u
CCC(=O)Nc1ccc(-c2ccc(N3CCC(C)CC3)nn2)cc1	29*	76*	-15%	37%	u
Cc1ccsc1C(=O)OCC(=O)NCc1ccc(Cl)cc1	x	x	x	121%	99%
Cc1cc(=O)oc2cc(OCC3CC(c4ccccc4)=NO3)ccc12 (configuration not stated)	21*	53*	-9%	x	-41%
O=C(O)C1CCCN1C(=O)C1CCN(S(=O)(=O)c2cccc(C(F)(F)F)c2)CC1 (configuration not stated)	x	x	x	u	0%
COC(=O)Cn1cc(/C=C(/C#N)C(=O)N2CCOCC2)c2ccccc21	-1	-7	0%	8%	37%
Cc1cc(C)n(-c2nnc(NCc3ccc(Cl)cc3)nn2)n1	12	16	x	u	2.1µM*
O=C(Nc1nccs1)c1ccc(COc2ccccc2Cl)o1	60*	81*	x	67%	u
COCCn1c(SCCCc2ccccc2)nc2c1c(=O)[nH]c(=O)n2C	-4	-9	-57%	u	-7%
COc1ccc(N2CCN(CC(=O)c3c[nH]c4ccccc34)CC2)cc1	-3	-14	-3%	-10%	15%
CN1C(=O)C(O)(CC(=O)c2ccccc2O)c2cc(Br)ccc21 (configuration not stated)	-4	25	-31%	u	1.2µM*
COc1ccc(C(=O)Nc2ccccc2C(=O)Nc2ccncc2)cc1	25*	58	-5%	10µM*	-7%
COc1cc(C2C=C(Nc3ccccc3)C(=O)N2c2ccccc2)ccc1O (configuration not stated)	37*	57*	u	-4%	u
COc1ccc(CCN(C)C(=O)c2cc(-c3ccccc3)nc3ccc(C)cc23)cc1OC	26	65*	-5%	-28%	-99%
Cc1ccc(NC(=O)CCc2ccc(C)o2)c(Br)c1	29*	31*	-6%	50%	u
Cc1[nH]c2ccc(C(=O)N3CCN(c4ccc(F)cc4)CC3)cc2c1C	-1	3	-43%	u	15%
SMILES	CHX counter	Shiga inhibitor	NS1 function inh	Pf growth 48h	Pf growth 96h
CCOC(=O)c1ccccc1OCc1cc(/C=N/NC(=O)c2cccnc2)ccc1OC	1	20	-9%	8%	35%
O=c1ccnc(NCCc2ccccc2)[nH]1	29*	48	9%	22%	x
O=C(c1n[nH]c2ccccc12)N1CCN(c2ccc(F)cc2)CC1	11	33	x	u	u
CC(C)(C)C(=O)N1CCN(c2nc3ccccc3s2)CC1	57*	76*	-2%	116%	179%
O=c1c2ccccc2nc(SCc2cn3ccsc3n2)n1-c1ccccc1F	30*	41*	16%	u	x
COc1ccc(C2(c3ccc(OC)cc3)NC(=O)N(Cn3nnc4ccccc4c3=O)C2=O)cc1	-4	-9	-7%	12µM*	u
Cc1cccc(OCC(=O)Nc2ccc(N3CCN(C(=O)c4ccco4)CC3)cc2)c1	-2	17	-3%	9.3µM*	4%
Cc1ccc(-c2nnc(Nc3ccc(OCC(N)=O)cc3)c3ccccc23)cc1S(N)(=O)=O	-5	3	-3%	13µM*	58%
COC(=O)c1ccc2nc(NC(=O)C(C)C)sc2c1	52*	98*	x	193%	204%
Cc1cc(C(=O)COc2ccc3ccc(=O)oc3c2)c(C)n1C	4	10	x	u	u
CCOC(=O)Cc1csc(NC(=O)c2sc3nc4ccc(CC)cc4cc3c2N)n1	24*	81*	27%	133%	35%
Cc1ccc(CC(C(=O)O)C(C)C(=O)Nc2ccc(F)cc2)cc1 (configuration not stated)	-2	-6	1%	3%	4%
COc1ccc2c(c1)c(C(=O)CN1CCC(C(N)=O)CC1)c(C)n2C	-3	36	3%	u	49%
Cc1cnc(NS(=O)(=O)c2ccccc2)c(C)n1	-3	11	6%	x	44%
CC(C)CC(=O)O/N=C1\C(=O)N(Cc2ccc(Cl)cc2)c2ccc([N+](=O)[O-])cc21	-3	-8	-7%	u	5.2µM*
Cc1ccc(S(=O)(=O)NCC2CCC(C(=O)NCCCN3CCCC3=O)CC2)cc1 (configuration not stated)	-9	-5	7%	0%	-7%
C/C(CC(=O)Nc1ccc(N(C)C)cc1)=N\NC(=O)c1ccccn1	33*	98*	2%	72%	235%
CN(Cc1ccccc1)c1nc2c(c(=O)[nH]c(=O)n2C)n1C	-3	-1	-7%	0%	1%
COc1ccc(NC(=O)CN(C)C(=O)c2cn(-c3ccccc3)nc2-c2ccc(Cl)cc2)cc1	x	x	x	10µM*	u
O=C(/C=C/Nc1ccc(Br)cc1F)c1ccco1	12	29	-35%	312%	49%
Cc1cccc(N2C(=O)c3cccc4c(N(C)CCO)ccc(c34)C2=O)c1	10	-8	9%	u	5.9µM*
O=c1c2[nH]c3cccc(Cl)c3c2ncn1CCN1CCCCC1	-1	-6	-3%	23%	13%
NC1=NC[C@H](Cc2ccc(O)cc2)N1CCC12CC3CC(CC(C3)C1)C2	-3	-3	3%	2.9µM*	1.9µM*
CCCCCn1c(=O)c2ccccc2n2c(CCl)nnc12	33*	35	-3%	u	u
CCC(C(=O)NCCC1=CCCCC1)n1nc(C)c2c(C)n(-c3ccccc3)nc2c1=O (configuration not stated)	-9	-5	-9%	u	12µM*

High-throughput results: PubChem BioAssay, National Center for Advancing Translational Sciences (NCATS)
